Test [1] can be described thus: AP1 Signaling Pathway (AID 357). Further: on the % scale 0 is the no-effect control and ±100 the full control effect. The conditions noted are these: ME-180 AP-1-bla reporter, EGF-induced, beta-lactamase ratio, 5 h; at 17.2 µM (top of the series) unless noted. Put shortly:
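AP-1-bla ME-180 cells with beta-lactamase reporter under AP-1 response element, stimulated with EC50 EGF; compounds titrated, 5 hours at 37 degrees Celsius. CCF4 read at 460/530 nm ratio; positive and negative modulators judged by AC50.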

Test [2] in a line: NFAT Signaling Pathway (AID 444).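 Further: carbachol stimulus at about its EC50 of 1 µM final; on the % scale 0 is the no-effect control and ±100 the full control effect.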 The note with it: Jurkat NFAT-bla M1, carbachol, beta-lactamase ratio, 5 h; at 17.2 µM (top of the series) unless noted. The method, boiled down:
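Jurkat cells carrying an NFAT-driven β-lactamase reporter and co-transfected muscarinic M1 receptor were treated with compound plus carbachol (1 uM final, an EC50 level) for 5 h at 37 °C. CCF4 loading followed for 1 h at RT; 460/530 nm ratio gave %activity.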

The nature of test [3]: Stat Signaling Pathway (AID 446).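 Further: ME-180 cervical cancer cells given 40 pM IL-6 alongside compound; SIE-controlled beta-lactamase reporter measured as 460/530 nm FRET emission ratio; on the % scale 0 is the no-effect control and ±100 the full control effect.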 The note with it: ME-180 (cervical carcinoma) SIE beta-lactamase reporter, IL-6 stimulated, 5 h; at 17.2 µM (top of the series) unless noted. The method, boiled down: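 Emission at 460 and 530 nm (excitation 405 nm) reports SIE-controlled beta-lactamase in ME-180 cells. Cells received compound with 40 pM IL-6 for 5 hrs at 37 C; data scaled between 300 pM IL-6 and 125 nM JAK-inhibitor controls.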

The target of test [4] is Glucocorticoid receptor (Homo sapiens) (UniProt P04150). As to the kind of experiment: GR-GFP Redistribution (AID 450;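 active means compounds whose dose series gives a full or clear partial fitted curve of increased nuclear translocation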; further: potency means the concentration at half of the fitted maximal effect).

A number with no mark means an inactive call. Records with an inconclusive call do not appear. The source made the active and inactive calls. Unless noted, the call rests on the fitted dose curve; in most records, active means well fitted curve in either direction with a large enough effect (not every such curve was filed as active); inconclusive means small, poorly fitted or top-dose-only effect, or another doubt; inactive means flat fitted curve, though single readings scatter.

Chain of Glucocorticoid receptor (Homo sapiens) (P04150 whole entry, looked up): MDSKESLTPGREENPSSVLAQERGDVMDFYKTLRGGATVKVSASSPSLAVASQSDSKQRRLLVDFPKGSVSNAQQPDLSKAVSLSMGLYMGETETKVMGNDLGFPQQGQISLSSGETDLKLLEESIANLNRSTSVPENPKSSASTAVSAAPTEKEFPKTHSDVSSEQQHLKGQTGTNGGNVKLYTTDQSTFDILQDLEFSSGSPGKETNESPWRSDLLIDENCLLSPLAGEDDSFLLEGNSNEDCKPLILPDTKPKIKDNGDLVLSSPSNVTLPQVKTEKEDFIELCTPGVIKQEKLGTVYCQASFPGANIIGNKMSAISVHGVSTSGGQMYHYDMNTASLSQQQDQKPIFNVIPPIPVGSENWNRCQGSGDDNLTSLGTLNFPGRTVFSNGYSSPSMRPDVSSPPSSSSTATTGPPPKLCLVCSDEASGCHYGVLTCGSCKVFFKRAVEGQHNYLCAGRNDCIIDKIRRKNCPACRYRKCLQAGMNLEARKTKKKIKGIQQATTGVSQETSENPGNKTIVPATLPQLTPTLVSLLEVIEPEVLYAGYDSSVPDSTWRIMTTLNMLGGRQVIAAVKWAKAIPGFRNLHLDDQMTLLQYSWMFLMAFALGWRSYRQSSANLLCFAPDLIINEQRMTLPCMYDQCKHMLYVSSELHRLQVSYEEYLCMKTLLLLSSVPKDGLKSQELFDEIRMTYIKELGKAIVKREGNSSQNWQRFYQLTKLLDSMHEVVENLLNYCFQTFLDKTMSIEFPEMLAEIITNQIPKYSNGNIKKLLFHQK

Regarding `COc1cc(-c2nn3c(-c4ccccn4)nnc3s2)cc(OC)c1OC`, the results for the activity change, negative = inhibition in test [1] and in test [2] were 1.69% and 10.9%, respectively. Moreover, in test [3], the activity, negative = inhibition was 1.47%. Besides, the Potency in test [4] was more than 20.6 µM.
The corresponding values for `COc1ccc(CSc2nnc(C)n2N)cc1Br` are -1.02%, -3.73%, 8.37% and more than 20.6 µM.
The corresponding values for `CCOC(=O)c1c(C(C#N)C#N)cc(C)nc1C` are 9.21%, -6.15%, 1.48% and more than 20.6 µM.
The corresponding values for `COc1cc(N2C(=O)CSC23C(=O)Nc2ccccc23)cc(OC)c1OC` (centres undefined) are 14.9%, 18.9%, -2.69% and more than 20.6 µM.
On to `CCOC(=O)c1oc2cc(O)cc(C)c2c(=O)c1-c1cscn1`, for which the activity change, negative = inhibition in test [1] is 0.0813%; in test [2], 11.5%. Besides, the activity, negative = inhibition in test [3] was -0.432%. Besides, the Potency in test [4] is more than 20.6 µM.
The corresponding values for `COc1cccc(C=NCCNC(=O)c2nonc2N)c1O` are 0.441%, -9.52%, 7.79% and more than 20.6 µM.
The corresponding values for `COC(=O)c1ccc(Cn2c(O)c(N=O)c3ccccc32)o1` are -14.4%, 18.3%, 3.14% and more than 20.6 µM.
The corresponding values for `CCOc1ccc(-n2c(SCc3ccc(C#N)cc3)nnc2-c2cccnc2)cc1` are -13.8%, 6.12%, -13.6% and more than 20.6 µM.
Consider `COc1ccc(-c2nnc3sc(-c4c(OC)cccc4OC)nn23)cc1`, for which the figures for the activity change, negative = inhibition in test [1] and in test [2] were -13.7% and -15.1%, respectively. In addition, the activity, negative = inhibition in test [3] was 6.15%. For the same compound, the Potency in test [4] is more than 20.6 µM.
Consider `C/C(CC1(O)C(=O)N(Cc2ccccc2)c2ccccc21)=N\O` (centres undefined), for which the activity change, negative = inhibition in test [1] was 2.48%; in test [2] it was 1.97%. For the same compound, the activity, negative = inhibition in test [3] was 3.88%. Besides, in test [4], the Potency is more than 20.6 µM.
The corresponding values for `Cc1cc(/C=N\O)c(C)n1-c1ccncc1` are 0.0567%, 23.9%, -5.06% and more than 20.6 µM.
`O=C(O)C1CC(=O)N(Cc2cccs2)C1` (centres undefined): the activity change, negative = inhibition in test [1] was -0.708%; in test [2] it was -5.3%. For the same compound, the activity, negative = inhibition in test [3] is 7.75%. The Potency in test [4] is more than 20.6 µM.
The corresponding values for `CCN(CC)S(=O)(=O)c1ccc2c(c1)c(C(=O)O)cn2C` are -6.47%, -1.02%, 1.11% and more than 20.6 µM.
The corresponding values for `Cc1cccc2c1NC(C)CC2C` (centres undefined) are 9.08%, 11.8%, 13.3% and more than 20.6 µM.
The corresponding values for `CCN(CC)C(=O)CSC1=C(C#N)C(c2cccs2)C=C(C)N1` (centres undefined) are -28.4%, -9.19%, 6.46% and more than 20.6 µM.
Regarding `COc1ccc(NCc2cc3ccccc3[nH]c2=O)cc1`, the activity change, negative = inhibition in test [1] is -1.34%; in test [2] it was -19.9%. Also, the activity, negative = inhibition in test [3] is 1.46%. In addition, the Potency in test [4] was more than 20.6 µM.
Turning to `CCOC(=O)C(OC(=O)c1sc(=S)n(C)c1C)C(C)=O` (centres undefined), the results for the activity change, negative = inhibition in test [1] and in test [2] were 18% and 6.69%, respectively. The activity, negative = inhibition in test [3] is 9.46%. Besides, the Potency in test [4] is more than 20.6 µM.
The corresponding values for `COc1ccc(C(=O)NCCCCCC(=O)O)cc1OC` are 5.18%, -3.46%, 2.88% and more than 20.6 µM.
The corresponding values for `C/C(=N\O)C1(C)N(O)C(C)(C)C(c2ccco2)=[N+]1[O-]` (centres undefined) are 5.37%, 9.27%, 1.33% and more than 20.6 µM.
As for `COc1ccc(NC(=O)Nc2cccc(C(=O)N3CCOCC3)c2)cc1OC`, the activity change, negative = inhibition in test [1] was 3.36%; in test [2] it was -1.43%. Moreover, the activity, negative = inhibition in test [3] was 0.00442%. The Potency in test [4] is more than 20.6 µM.
`CC(=O)OCc1c(COC(C)=O)[n+](=O)c2ccccc2n1[O-]`: the figures for the activity change, negative = inhibition in test [1] and in test [2] were 8.53% and -3.2%, respectively. Moreover, the activity, negative = inhibition in test [3] is 0.487%. Besides, the Potency in test [4] was more than 20.6 µM.
The corresponding values for `NC(=O)C(c1ccccc1)C1CCCC1` (centres undefined) are -5.55%, 1.68%, 15.2% and more than 20.6 µM.
For the compound `Cc1cc(C)n(C(=O)CNC(=O)CCc2ccccc2)n1`, the activity change, negative = inhibition was 8.64% in test [1] and 9.94% in test [2]. Moreover, the activity, negative = inhibition in test [3] is 2.58%. Also, the Potency in test [4] is more than 20.6 µM.
For the compound `Cc1nnc(SCCC#N)n(CCC#N)c1=O`, the activity change, negative = inhibition in test [1] was 25.1%; in test [2], -2.84%. Besides, in test [3], the activity, negative = inhibition is -5.67%. Also, in test [4], the Potency was more than 20.6 µM.
The corresponding values for `COC(=O)c1cc(Br)c(=O)n(Cc2ccco2)c1` are 10.7%, -14.5%, -3.41% and more than 20.6 µM.
The corresponding values for `CC1(C)CC(=O)C(C=NCCN2CCN(C(=O)C34CC5CC(CC(C5)C3)C4)CC2)=C(O)C1` are -9.89%, 9.88%, 7.24% and more than 20.6 µM.
Turning to `CCC(=O)NC1(C(F)(F)F)C(=O)Nc2c1c(=O)[nH]c(=O)n2Cc1ccco1` (centres undefined), the activity change, negative = inhibition was 6.62% in test [1] and 18.9% in test [2]. In test [3], the activity, negative = inhibition was -0.859%. Also, the Potency in test [4] is more than 20.6 µM.
Consider `CNc1oc(-c2ccc(Cl)cc2)nc1C#N`, for which the activity change, negative = inhibition is -1.98% in test [1] and 18.3% in test [2]. Moreover, the activity, negative = inhibition in test [3] was 5.14%. Besides, the Potency in test [4] is more than 20.6 µM.
The corresponding values for `CCOC(=O)CSc1nc2ccccc2c(=O)n1C` are -12.5%, -11.5%, 1.58% and more than 20.6 µM.
For the compound `CSC1=C(C#N)C(c2ccc(C)s2)CC(=O)N1` (centres undefined), the activity change, negative = inhibition was -7.45% in test [1] and -2.53% in test [2]. Also, the activity, negative = inhibition in test [3] is 7.78%. Further, the Potency in test [4] is more than 20.6 µM.
The corresponding values for `Cc1cc(=O)n2[nH]cnc2n1` are 14.3%, 10.4%, 13.7% and more than 20.6 µM.
The corresponding values for `CCOC(=O)c1c(C)n(C)c2ccc(OC)c(NC(=O)CN3CCCCC3)c12` are -11.4%, -1.27%, -0.178% and more than 20.6 µM.
The corresponding values for `COC(=O)C1=C(C)N=C2SC(C)C(=O)N2C1/C=C/c1ccccc1OC` (centres undefined) are 2.3%, -16.8%, -6.43% and more than 20.6 µM.
Consider `COC(=O)c1ccc(CN(C(C)=O)c2ccccc2)o1`, for which the activity change, negative = inhibition was 10.5% in test [1] and -7.2% in test [2]. Further, the activity, negative = inhibition in test [3] is 7.8%. The Potency in test [4] was more than 20.6 µM.
The corresponding values for `CC(=O)c1c(C)c2c(n1CCN(C)C)CCCC2` are 123% [activator] (active), -7.5%, 9.43% and more than 20.6 µM.
The corresponding values for `COc1ccc(-c2cc(-c3ccccc3)n3ncnc3n2)cc1` are -5.02%, -9.06%, 1.12% and more than 20.6 µM.
As for `COc1cccc(-c2nn3c(-c4ccco4)nnc3s2)c1`, the activity change, negative = inhibition in test [1] is -16%; in test [2], 2.73%. Moreover, the activity, negative = inhibition in test [3] was 6.95%. Moreover, the Potency in test [4] is more than 20.6 µM.
The corresponding values for `COc1ccc(/C=C(/C#N)c2cccnc2)cc1OC` are -13.8%, -0.696%, 5.95% and more than 20.6 µM.
The corresponding values for `N#C/C(C(=O)N1CCOCC1)=C1/SC(Cc2ccccc2)C(=O)N1c1ccccc1` (centres undefined) are 6.74%, -2.77%, -8.3% and more than 20.6 µM.
The corresponding values for `Fc1cnc(N2CCOCC2)nc1NCc1ccccc1` are 10.9%, -3.23%, -8.43% and more than 20.6 µM.
`C=CCNc1nc(-c2cccc(OC)c2O)nc2ccccc12`: the activity change, negative = inhibition in test [1] is 20.2%; in test [2], 4.81%. The activity, negative = inhibition in test [3] was -11.9%. Further, in test [4], the Potency was more than 20.6 µM.
The corresponding values for `N#CC1=C(C=Nc2ccccc2O)CCC1` are 12.3%, 8.46%, -1.34% and more than 20.6 µM.
Take `COc1ccc(C2=Nn3c(nnc3-c3ccccc3)SC2)cc1OC`: the activity change, negative = inhibition in test [1] and in test [2] was -10.8% in each case. In test [3], the activity, negative = inhibition is 3.68%. For the same compound, the Potency in test [4] was more than 20.6 µM.
Regarding `O=C(O)c1cc2n(n1)C(C(F)(F)F)CC(c1ccccc1)N2` (centres undefined), the activity change, negative = inhibition was 3.84% in test [1] and -0.387% in test [2]. The activity, negative = inhibition in test [3] was -1.46%. Moreover, in test [4], the Potency is more than 20.6 µM.
The corresponding values for `COc1ccccc1C1C(C#N)=C(N)Oc2cc(C)n(Cc3ccccn3)c(=O)c21` (centres undefined) are -12.5%, -9.78%, -1.34% and more than 20.6 µM.
The corresponding values for `Cc1ccc(/C=N/n2nnnc2N)o1` are 2.97%, -0.388%, -5.51% and more than 20.6 µM.
The corresponding values for `C=CCN=C(C)C1=C(O)CCC1=O` are 23.8%, -7.26%, 20.3% and more than 20.6 µM.
On to `COC(=O)COc1ccc(Oc2nc(SC)nc(N(C)C)n2)nn1`, for which the activity change, negative = inhibition in test [1] is 4.25%; in test [2] it was 4.35%. Further, the activity, negative = inhibition in test [3] was -4.81%. In addition, in test [4], the Potency is more than 20.6 µM.
The corresponding values for `CN(C)CCCOC(=O)C1c2ccccc2Oc2ccccc21` are 9.34%, -63.3% (active), -0.433% and more than 20.6 µM.
For the compound `CCOC(=O)c1c(C)n(C)c2ccc(OC)c(NC(=O)CN3CCSCC3)c12`, the activity change, negative = inhibition is -2.27% in test [1] and -0.789% in test [2]. Further, the activity, negative = inhibition in test [3] was -8.37%. In addition, the Potency in test [4] was more than 20.6 µM.
The corresponding values for `COc1cc(=O)n2c(-c3ccccc3)csc2n1` are 6.57%, 0.0134%, 8.66% and more than 20.6 µM.

The values are drawn from PubChem BioAssay (NCATS).
